# TNAP act mid DEA = human TNAP enzyme activators, primary screen, biochemical, luminescent, intermediate phosphate acceptor level; Alkaline phosphatase, tissue-nonspecific isozyme (Homo sapiens), P05186; purified TNAP, CDP-star luminescence, 100 mM DEA, 30 min; active compounds read high; scale: 0 levamisole-inhibited, 1 vehicle-only enzyme; AID 813, 2007; 64,000 tested, under 10 active; activation factor at 20 µM;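 active = activation factor of at least 2 at 20 µM, relative to controls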
# Target sequence (P05186 whole entry, looked up): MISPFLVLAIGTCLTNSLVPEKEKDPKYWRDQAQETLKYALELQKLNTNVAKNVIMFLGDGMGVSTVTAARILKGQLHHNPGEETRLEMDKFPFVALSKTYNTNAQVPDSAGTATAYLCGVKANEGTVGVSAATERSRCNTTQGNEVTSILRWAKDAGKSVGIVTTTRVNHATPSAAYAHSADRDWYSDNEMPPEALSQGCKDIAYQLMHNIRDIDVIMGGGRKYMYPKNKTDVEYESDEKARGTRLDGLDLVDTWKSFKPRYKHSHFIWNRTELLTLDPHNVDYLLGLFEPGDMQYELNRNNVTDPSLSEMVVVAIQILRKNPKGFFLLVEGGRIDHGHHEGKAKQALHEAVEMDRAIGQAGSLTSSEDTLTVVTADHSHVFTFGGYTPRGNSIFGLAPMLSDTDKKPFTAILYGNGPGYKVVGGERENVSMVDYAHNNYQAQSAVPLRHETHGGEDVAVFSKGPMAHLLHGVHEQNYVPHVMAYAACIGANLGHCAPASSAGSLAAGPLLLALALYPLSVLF
# DAT uptake mod = changed hDAT dopamine uptake under cocaine IC80, either direction, primary screen, cocaine antagonist project, cell-based, LLC-PK1 hDAT, [14C]-dopamine uptake, MLSMR. Sodium-dependent dopamine transporter (Homo sapiens), Q01959. LLC-PK1 hDAT cells, [14C]-dopamine uptake with cocaine IC80; actives deviate in either direction. B-score at 10 µM. hit rate 1.3% among 110,000. AID 449768, 2010;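 active = Z score or B-score, a plate-position-corrected score, falls beyond the plate's 99.7% confidence bounds, in either direction; inactive = both scores lie inside the 99.7% bounds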;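 note: scored against the spread of the other compound wells on the same plate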
# PostGolgi ctrl = growth inhibition of yeast control strain, primary screen, counter-screen for post-Golgi transport modulator project; hit rate 5% among 98,000; efflux-deficient yeast background strain, growth absorbance A615, 16 h; inhibition, % at 10 µM; AID 738, 2007
# Cav3 T inh = Cav3.2 calcium influx blockers – cell-based, Fluo-4 calcium fluorescence, FDSS, MLSMR library, primary screen | B-score at 10 µM | Cav3.2-expressing cells; active compounds read low | hit rate 4% among 100,000 | Voltage-dependent T-type calcium channel subunit alpha-1H (Homo sapiens), O95180;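 active = single-dose well whose peak fluorescence ratio is a statistical outlier from its plate by either plate-standardised score or position-corrected B-score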
# Smad3 inh = Smad3/FoxH1 peptide binding inhibitors, primary screen, biochemical, TR-FRET. Mothers against decapentaplegic homolog 3 (Homo sapiens), P84022. TR-FRET Smad3/Dy647-FoxH1 peptide binding, europium anti-His. hit rate 0.29% among 88,000. inhibition, % at 25 µM;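 active = compounds that reduce the energy-transfer binding signal between the protein and its labelled peptide by more than half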;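 note: 0% = Smad3 plus labelled peptide maximal FRET and 100% = peptide-only background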
# PostGolgi yeast = phenotypic screen on post-Golgi transport, primary screen. post-Golgi transport phenotypic cell assay. inhibition, % at 10 µM. hit rate 0.9% among 98,000;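 note: yeast cells grown in 1536-well plates; yeast grown about 18 h at 30C before absorbance read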
# Active calls of the source: *; · = not tested or not shown. Compounds with a hit are over-represented: about 8.7% of the library has one in this group of screens. Cut-off read from the data, not from the text of the source, unless noted: active = inhibition above about 30%; inactive = the rest.
SMILES,TNAP act mid DEA,DAT uptake mod,PostGolgi ctrl,Cav3 T inh,Smad3 inh,PostGolgi yeast
CCC1(C)CC(=O)N(c2ccc(C(=O)O)c(O)c2)C1=O (configuration not stated),0.9,0.32,2,-0.13,4,2
CCn1ncc(/C=N\NC(=O)c2csc3ccccc23)c1C,·,0.067,7,-0.66,·,3
CN(Cc1ccccc1)c1nc2c(c(=O)n(C)c(=O)n2C)n1CCCc1ccccc1,0.9,1.3,43*,-6.3*,2,0
Cc1ccc(CNC(=O)C2CCN(S(=O)(=O)c3c(C)noc3/C=C/c3ccco3)CC2)cc1,·,-0.5,33*,-3.6,0,-9
C=CCN1c2ccccc2[C@]23C[C@@H](C(=O)OC)N(C(=O)NC4CCCC4)C2=NC(C(=O)OC)=C(C(=O)OC)[C@H]13,·,0.97,·,-3,·,·
CC(=O)N1CCN(C(=O)CCc2c[nH]c3ccccc23)CC1,1,-0.46,6,0.77,11,9
C=CCn1c(CNC(=O)c2ccco2)nnc1SCC(=O)N1c2ccccc2Sc2ccccc21,·,0.36,9,-3,-3,2
COc1ccc(N=C2NN=C(c3ccc4c(c3)OCCO4)CS2)cc1,·,3.1*,3,0.001,-12,7
O=C(CC1N=C2c3ccccc3N=C(SCc3ccc(Cl)cc3)N2C1=O)NCc1ccco1 (configuration not stated),0.9,-0.2,37*,-3.3,-5,-3
O=C(CN(C(=O)CSc1nnc(COc2ccccc2)o1)c1ccc(F)cc1)NC1CCCC1,1,1.2,23,-0.43,6,2
CCC(C)Sc1nc2c(c(=O)[nH]c(=O)n2C)n1Cc1ccc(Cl)cc1 (configuration not stated),1,0.26,46*,-2.8,7,6
COc1cc(OC)c(NC2c3ccccc3C(=O)N2c2cc(C)ccn2)cc1Cl (configuration not stated),1,-0.0056,33*,-1,2,5
CCC(O)c1cc2c(cc1NC(=O)c1ccc(C)cc1)OCCO2 (configuration not stated),0.9,0.0062,5,0.035,0,-6
c1csc(-c2nn3c(C4CCCCC4)nnc3s2)c1,0.9,·,·,·,-33,·
Cc1ccc(S(=O)(=O)N2CCCCC2C(=O)N2CCN(C)CC2)cc1 (configuration not stated),·,-0.45,7,1.2,-3,5
Cc1ccc(NC(=O)CCSc2nnnn2-c2ccc3c(c2)OCO3)cc1C,0.9,-0.084,16,-5.1*,13,-1
CC(C)=C1C2CCC1C1C(=O)N(NC(=O)COc3ccc(C(C)(C)C)cc3)C(=O)C21 (configuration not stated),·,0.85,25,-8.4*,·,-8
COc1cccc(-c2nnc(N(C)C(=O)C3CCOC3)s2)c1 (configuration not stated),1,0.6,5,-0.033,4,-3
Cc1scc(C(=O)NNC(=S)NCC2CCCO2)c1C (configuration not stated),·,0.9,-3,0.55,·,-1
CCCC[C@@H]1CCCO[C@@](C(=O)NCc2ccccn2)(C(F)(F)F)C1,·,3.1*,·,-1.2,·,·
CCSC1=C(C#N)C(c2cccc(OC)c2)CC(=O)N1 (configuration not stated),0.9,-0.41,17,·,9,13
COc1ccc(O)c(CN2CCN(C/C=C/c3ccccc3)CC2)c1,0.9,0.7,34*,-0.27,-6,42*
CCC(NC(=O)NCc1ccc2c(c1)OCO2)(C(F)(F)F)C(F)(F)F,1,-3.4*,3,0.48,6,7
CC(C)=CC(=O)OCC(=O)Nc1ccc(F)cc1Cl,0.9,-1.1,33*,0.9,-1,12
COCCNC(=O)CSc1nc2cc(OC)c(OC)cc2c(=O)n1Cc1ccc(OC)cc1,0.9,0.16,46*,0.65,-4,5
SMILES,TNAP act mid DEA,DAT uptake mod,PostGolgi ctrl,Cav3 T inh,Smad3 inh,PostGolgi yeast
COc1ccc(-n2c(SC(CN3CCCCC3)CN3CCCC3=O)nc3ccccc3c2=O)cc1 (configuration not stated),·,-0.02,31*,-0.99,·,0
Cc1nc(NCCCn2ccnc2)c2ccccc2n1,0.9,-0.64,10,0.013,12,-5
COc1cccc(N2CCN(Cc3nc(N)nc(Nc4ccccc4OC)n3)CC2)c1,0.8,0.14,-1,-1,1,-11
CN1CCN(C(=O)C2=C[C@H](c3ccc(Br)cc3)C[C@H](OCCCCO)O2)CC1,·,0.038,·,0.92,·,·
CN(C)/C=C(/C#N)C(=O)c1cccc(Oc2ccc(C(C)(C)C)cc2)c1,·,0.24,50*,-1.3,-6,3
C/C(N[O-])=C(\C)[N+]([O-])=[Co].CC(=N\[O-])/C(C)=N/[O-].C[CH-][C@@H](C)O.c1ccncc1,·,·,·,·,66*,·
Cc1ccc(S(=O)(=O)N2CCN(Cc3nc4sc(C)c(C)c4c(=O)[nH]3)CC2)cc1,·,0.037,-1,0.32,-96,4
O=C(NCCCCc1ccccc1)C1CC(c2ccccc2[N+](=O)[O-])=NO1 (configuration not stated),·,1.3,17,0.024,·,5
O=C(Nc1nc2ccccc2n1CCOc1ccc(Cl)cc1)c1ccco1,0.8,-0.7,49*,-1.4,7,7
CCCS(=O)(=O)N1CCCC(C(=O)NC2CCCC(C)C2C)C1 (configuration not stated),0.8,-0.091,-6,0.083,3,5
O=C(c1csc2ccccc12)N1CCN(c2ccc(Cl)c(Cl)c2)CC1,·,-0.16,36*,-0.15,·,18
O=C1N=C2SCCN2/C1=C\c1ccccc1Cl,·,-0.012,26,1.6,·,2
O=C(c1cc2sccc2n1Cc1ccccc1)N1CCN(c2nc3ccccc3s2)CC1,·,-0.002,41*,-7.1*,2,9
O=C(c1ccc2c(c1)N(Cc1ccccc1)CCS2)N1CCCCC1,·,0.6,43*,-8.3*,-4,2
COC(=O)c1c(C)n(-c2ccccc2)c2ccc(O)cc12,1,-0.22,43*,-2,4,1
OC(COc1ccc2ccccc2c1Br)Cn1cnc(-c2ccccc2)c1 (configuration not stated),·,1.6,53*,-0.81,2,27
CCOC(=O)c1c(NC(=O)CSc2nnc(-c3cccc(C)c3)n2CC)sc(C(C)=O)c1C,·,1.6,9,-3.9,·,-1
O=c1[nH]cnc2ccccc12,·,0.026,·,0.81,·,·
O=C(O)c1cc(-c2ccc(/C=N/Nc3ccc(Cl)cc3)o2)ccc1Cl,·,0.68,10,1.4,·,63*

# Source: PubChem (several laboratories)
